Only some compounds are listed: those with a hit (about 0.75% of all), similar ones and a draw of the others.
mHtt clearance – compounds clearing mutant huntingtin protein. HeLa Exon1htt(103Q)mCFP, aggregate imaging; zero = plate's median compound well. 47,000 tested, 0.42% active. inhibition, % at 1.5 µM. AID 853;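 active = inhibition of aggregate fluorescence above about 70%, also judged a hit by eye on the cell image, limit read from the data, passing the limit was not always enough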;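 also: cells exposed to compound for three days before fixation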
WNV NS2B-NS3 inh – WNV NS2B-NS3 proteinase inhibition | P06935 | z-score (no concentration beside the values) | 65,000 tested, 0.18% active | AID 577 | WNV NS2B-NS3 protease, fluorogenic substrate Ex360/Em465; active compounds read low; in the data active = z-score below about -3
Cathepsin G inh – inhibitors of human cathepsin G; P08311; purified enzyme, AMC-tetrapeptide fluorescence, pooled mixtures; inhibition, % at 5 µM (by protocol); 62,000 tested, 0.2% active;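 active = inhibition above 20% in each of the two mixture wells holding the compound; inactive = inhibition of 20% or less in either well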;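 also: 0% = enzyme control without mixture and 100% = blank lacking enzyme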
C1s block – blocks human complement C1s protease activity; 62,000 tested, 0.16% active; AID 538; mean inhibition % of two 10-compound mixtures (active compounds read high), % at 5 µM (by protocol); purified C1s, fluorogenic AMC substrate, pooled mixtures;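 active = inhibition above 20% in each of the two 10-compound mixture wells holding the compound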;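 also: 0% = enzyme wells lacking compound mixture and 100% = no-enzyme blank wells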
FXIa inh mix – blocks human factor XIa in pooled compound mixtures; P03951; purified FXIa, fluorogenic substrate; inhibition, % at 5 µM; 62,000 tested, 0.19% active; AID 680;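 also: each value is inhibition by a whole ten-compound pool holding the compound; 0% = enzyme with no mixture and 100% = wells lacking enzyme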
FXIIa mix inh – factor XIIa (human) inhibition, mixture screen; P00748; purified FXIIa, fluorogenic substrate, pooled mixtures; inhibition, % at 5 µM; 62,000 tested, 0.2% active;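 also: 0% = enzyme without compound and 100% = no enzyme blank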
Starred values were filed as active, the others as inactive; . = no result given. Rule as the data show it, unless noted: active = inhibition above about 20% (passing the limit was not always enough); inactive = the rest.

SMILES	mHtt clearance	WNV NS2B-NS3 inh	Cathepsin G inh	C1s block	FXIa inh mix	FXIIa mix inh
CC(=NCCN1CCCCC1)c1c(O)[nH]c(=O)[nH]c1=O	-30	-0.27	-1	1	8	-20
O=S(=O)(c1ccc(Cl)cc1)N1CN2CCN(C2)C1	-36	-4.8*	4	-2	9	11
CC(C)C12CN3CC(C(C)C)(CN(C1)C3c1cccnc1)C2=O (centres undefined)	-14	.	.	.	.	.
Cc1cc(OCC(=O)Nc2c(C)n(C)n(-c3ccccc3)c2=O)c2c3c(c(=O)oc2c1)CCC3	.	1.6	-3	-43	6	3
CN1C(=O)C(=Cc2ccccc2Oc2ccc(Cl)cc2)C(=O)N(C)C1=O	82*	.	.	.	.	.
CCCCc1nc2ccccc2c(=O)n1-c1ccc(Cl)cc1[N+](=O)[O-]	-4	.	.	.	.	.
OCC1(CO)COC(c2cccnc2)N1 (centres undefined)	.	0.95	11	19	5	9
C=CCC1(CN2CCCCCC2=O)C(=O)NC(=O)NC1=O	.	-6.5*	.	.	.	.
CC1(C)C(c2ccccc2)=NC(c2cccnc2)N1O (centres undefined)	6	0.12	8	62*	9	5
Cc1nnc(SCc2nc3ccccc3c(=O)n2-c2ccccc2Cl)n1N	72*	-2.2	-3	0	9	-16
